Assay outcomes (PubChem BioAssay)
Compounds with a hit are over-represented: about 3.3% of the library has one in this group of screens.
GSIS activator: primary screen for activators of insulin secretion dependent on glucose, INS-1E cells, GLuc reporter luminescence. INS-1E GLuc reporter insulin secretion, 2-3 h. activation, % at 16.6 µM. 370,000 compounds, 0.61% hits;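 active means lowest replicate activation of at least 40%, so every replicate reaches that level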;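 further: 0% = median of neutral control wells and 100% = median of IBMX positive control wells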
ERAP1 HTS inh: ERAP1 (human) enzyme inhibition; Q9NZ08; inhibition, % at 10.7 µM; recombinant ERAP1, Leu-AMC fluorescence, 60 min; 340,000 compounds, 0.15% hits; AID 652197;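 active means mean replicate inhibition of at least 30%, or all replicates individually reaching that 30% level; inactive means mean below 30% and not every replicate reaching it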;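 further: 0% = neutral control wells and 100% = L-leucinethiol positive control wells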
Target sequence (Q9NZ08 whole entry, looked up): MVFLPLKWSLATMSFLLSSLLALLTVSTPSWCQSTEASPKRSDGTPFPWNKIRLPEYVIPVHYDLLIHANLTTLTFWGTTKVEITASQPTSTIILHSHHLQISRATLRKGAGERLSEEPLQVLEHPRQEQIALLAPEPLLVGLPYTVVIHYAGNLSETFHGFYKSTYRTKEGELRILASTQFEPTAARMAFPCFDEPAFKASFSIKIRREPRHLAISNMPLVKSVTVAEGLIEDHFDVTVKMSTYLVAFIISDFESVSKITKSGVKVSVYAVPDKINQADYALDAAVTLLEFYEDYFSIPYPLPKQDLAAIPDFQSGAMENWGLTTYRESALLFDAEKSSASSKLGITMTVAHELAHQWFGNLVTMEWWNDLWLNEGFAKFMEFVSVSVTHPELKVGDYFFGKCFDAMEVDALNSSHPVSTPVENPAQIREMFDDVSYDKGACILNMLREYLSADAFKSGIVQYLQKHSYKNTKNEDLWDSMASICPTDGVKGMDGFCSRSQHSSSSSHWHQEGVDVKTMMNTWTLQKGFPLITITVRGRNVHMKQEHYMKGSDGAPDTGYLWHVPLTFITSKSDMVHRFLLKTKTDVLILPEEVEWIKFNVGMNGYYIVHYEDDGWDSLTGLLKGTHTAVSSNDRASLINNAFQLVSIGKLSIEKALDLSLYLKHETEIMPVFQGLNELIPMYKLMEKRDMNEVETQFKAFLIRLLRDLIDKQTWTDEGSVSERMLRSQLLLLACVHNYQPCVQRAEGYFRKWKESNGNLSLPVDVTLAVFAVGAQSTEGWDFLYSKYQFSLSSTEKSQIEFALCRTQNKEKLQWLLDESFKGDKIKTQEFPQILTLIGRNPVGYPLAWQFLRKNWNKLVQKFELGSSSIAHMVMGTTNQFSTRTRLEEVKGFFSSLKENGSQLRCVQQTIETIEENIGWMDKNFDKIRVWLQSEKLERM
SIRT5 block: blocks human SIRT5 desuccinylation of peptide; Q9NXA8; inhibition, % at 15 µM; Purified SirT5, succinyl-peptide AMC, trypsin-coupled fluorescence; AID 652115; 330,000 compounds, 1.1% hits; in the data active means inhibition above about 15%
Casp6 inh: caspase-6 (human) enzyme inhibition | P55212 | purified caspase-6, Z-VEID-R110 cleavage fluorescence | inhibition, % at 12.5 µM | 350,000 compounds, 0.53% hits;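 active means mean inhibition across replicates at least about 35%, with every replicate also reaching that limit, limit read from the data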;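 further: 0% = median of neutral control wells and 100% = no fluorescence left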
FGF22 binding: FGF22 (human) thermal shift binding; AID 651658; 340,000 compounds, 1.5% hits; Q9HCT0; activity (Tm shift, normalised), % at 9.99 µM; recombinant FGF22 thermal shift, SYPRO orange fluorescence; percent of sucrose octasulfate shift, DMSO zero;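 active means mean Tm shift, scaled 0 neutral to 100 positive control, at about 1.3% or above, every replicate too, limit read from the data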
* marks the source's active call; other numbers are inactive results.

How did O=C(O)/C=C/C(=O)Nc1ccc(C2(c3ccc(NC(=O)/C=C/C(=O)O)cc3)c3ccccc3-c3ccccc32)cc1 do in these assays?
GSIS activator: 1.5; ERAP1 HTS inh: 0.3; SIRT5 block: 15.7*; Casp6 inh: 46.7*

How did Cn1cccc2[nH]c(=O)nc1-2 do in these assays?
GSIS activator: 10.1; ERAP1 HTS inh: 88.8*; SIRT5 block: -5.2; Casp6 inh: 5.1; FGF22 binding: 0.2

What do the screens show for `COc1ccccc1C(=O)N1C[C@@H]2[C@H](c3ccccc31)[C@H](CO)N2C(=O)Cc1ccccc1`?
ERAP1 HTS inh: -4.5; SIRT5 block: 2.5; Casp6 inh: 0.9; FGF22 binding: -1.3

What do the screens show for `O=C(Nc1ccc(C(F)(F)F)cc1)N[C@@H]1CC[C@@H](CCn2cc(C3(O)CCCC3)nn2)O[C@@H]1CO`?
GSIS activator: -1.9; ERAP1 HTS inh: -0.9; SIRT5 block: -1.1; Casp6 inh: -3.0; FGF22 binding: 0.7

What do the screens show for `Cc1nc(C(F)(F)F)c(C(=O)N/N=C(\N)c2cccnc2)s1`?
GSIS activator: 12.6; ERAP1 HTS inh: -0.1; SIRT5 block: 0.2; Casp6 inh: -1.2; FGF22 binding: 43.4*

How did CSCCC(NS(=O)(=O)c1ccc2c(c1)Cc1cc(S(=O)(=O)NC(CCSC)C(=O)O)ccc1-2)C(=O)O (configuration not stated) do in these assays?
ERAP1 HTS inh: -3.9; SIRT5 block: 6.2; Casp6 inh: 4.5

Results for CC(C)NC(=O)N(C)C[C@@H]1Oc2cc(-c3cncnc3)ccc2S(=O)(=O)N([C@H](C)CO)C[C@@H]1C ?
GSIS activator: 4.8; ERAP1 HTS inh: 0.6; SIRT5 block: -10.3; Casp6 inh: 0.5; FGF22 binding: 0.0

Results for C[C@H](CO)N1C[C@H](C)[C@@H](CN(C)C(=O)NC2CCCCC2)Oc2ccc(N(C)C)cc2C1=O ?
GSIS activator: 6.8; ERAP1 HTS inh: -3.3; SIRT5 block: -3.2; Casp6 inh: 1.0; FGF22 binding: 0.1

Results for CC1=NN(c2cc(Cl)c(S(=O)(=O)O)cc2Cl)C(=O)C1 ?
ERAP1 HTS inh: 1.6; Casp6 inh: 5.8

What do the screens show for `CN(C)CCCN(C(=O)c1ccco1)c1nc2c(F)cc(F)cc2s1`?
GSIS activator: 5.7; ERAP1 HTS inh: 4.8; SIRT5 block: -2.4; Casp6 inh: 1.3; FGF22 binding: 0.1

How did CCOc1ccc(CNC(=O)CCCC(=O)n2ncc3cc(C)ccc32)cc1 do in these assays?
GSIS activator: 10.1; ERAP1 HTS inh: 2.8; SIRT5 block: 15.0*; Casp6 inh: -0.7; FGF22 binding: -0.1

Results for COc1ccccc1-c1cn(CC[C@@H]2CC[C@H](NC(=O)C3CCCC3)[C@H](CO)O2)nn1 ?
GSIS activator: 8.5; ERAP1 HTS inh: 1.4; SIRT5 block: 0.9; Casp6 inh: -1.4

How did O=C(C[C@@H]1CC[C@H](NS(=O)(=O)c2ccccc2)[C@H](CO)O1)N1CCC(Cc2ccccc2)CC1 do in these assays?
GSIS activator: -2.3; ERAP1 HTS inh: 2.1; SIRT5 block: 1.7; Casp6 inh: 2.9

How did CC(C)(C)[S@](=O)N1Cc2cc(C(=O)N[C@@H]3CCN(Cc4ccccc4)C3)nc(-c3cccc(-c4cncnc4)c3)c2[C@@H]1CCO do in these assays?
GSIS activator: -3.6

Results for C[C@H](CO)N1C[C@H](C)[C@H](CN(C)C(=O)Nc2ccc(F)cc2)OCCCC[C@H](C)Oc2ccc(NC(=O)Nc3ccc(C(F)(F)F)cc3)cc2C1=O ?
GSIS activator: -2.8; ERAP1 HTS inh: -5.1; SIRT5 block: -0.2; Casp6 inh: -0.3; FGF22 binding: 1.3*

Results for CSc1ncccc1C(=O)NCc1ccc(C)cc1 ?
GSIS activator: 4.6

How did C[C@@H]1CN([C@H](C)CO)C(=O)c2cc(C#CC3(O)CCCC3)cnc2O[C@@H]1CN(C)C do in these assays?
GSIS activator: 21.4; ERAP1 HTS inh: 0.2; SIRT5 block: -1.0; Casp6 inh: -1.1; FGF22 binding: 0.1

How did COc1ccc2c3c(n(C)c2c1)[C@H](CO)N(C(=O)CC1CC1)CC31CN(C(=O)C2CC2)C1 do in these assays?
GSIS activator: -10.7

What do the screens show for `Cc1cccc(C)c1Nc1ncnc(N)c1[N+](=O)[O-]`?
GSIS activator: 6.8; ERAP1 HTS inh: 9.1; SIRT5 block: -3.7; Casp6 inh: 0.8; FGF22 binding: 0.0

Results for C=CCc1cc(/C=C/c2nc(O)c([N+](=O)[O-])c(=O)[nH]2)cc(OC)c1O ?
GSIS activator: -4.8; ERAP1 HTS inh: 6.9; SIRT5 block: 8.6; Casp6 inh: 39.0*; FGF22 binding: 43.2*

How did CC1=NN(c2ccc(C(=O)O)c(N)c2)C(=O)C1 do in these assays?
GSIS activator: -2.6; ERAP1 HTS inh: 3.7; SIRT5 block: 22.5*; Casp6 inh: 26.1; FGF22 binding: 0.1

How did CCCNC(=O)N1CC2(C1)CN(C(=O)CC)[C@@H](CO)c1c2c2ccc(OC)cc2n1C do in these assays?
GSIS activator: 31.5; ERAP1 HTS inh: 1.1; SIRT5 block: -4.6; Casp6 inh: -0.7; FGF22 binding: 0.0

How did COc1ccc(-c2nnc(SCCC(=O)O)n2-c2ccccc2)cc1OC do in these assays?
GSIS activator: 7.5; ERAP1 HTS inh: 3.0; SIRT5 block: 15.0*; Casp6 inh: 0.2; FGF22 binding: 0.2

How did N/C(Cc1nc(-c2ccc(Br)cc2)cs1)=N\O do in these assays?
GSIS activator: 0.9; ERAP1 HTS inh: 1.3; SIRT5 block: -9.4; Casp6 inh: -4.8; FGF22 binding: 43.4*

How did COc1ccc(CN(C)C[C@H]2Oc3c(NS(=O)(=O)c4ccc(Cl)cc4)cccc3C(=O)N([C@@H](C)CO)C[C@H]2C)cc1 do in these assays?
GSIS activator: -10.5; ERAP1 HTS inh: -0.8; SIRT5 block: -4.4; Casp6 inh: 0.8; FGF22 binding: -0.1

What do the screens show for `CCCC[n+]1c(C)sc2cc(OC)ccc21`?
GSIS activator: 0.9; ERAP1 HTS inh: 35.4*; SIRT5 block: -4.0; Casp6 inh: -0.1; FGF22 binding: 0.1

How did CC=Cc1ccc2n(c1=O)C[C@H]1[C@H](CO)[C@@H](C(=O)N3CCC(Cc4ccccc4)CC3)N(CC)[C@@H]21 (mixture of isomers) do in these assays?
GSIS activator: -13.9; ERAP1 HTS inh: -1.2; SIRT5 block: 14.2; Casp6 inh: -3.8; FGF22 binding: -0.4

How did CS(=O)(=O)c1ccc(C(=O)OCC(=O)Nc2cccnc2Cl)cc1[N+](=O)[O-] do in these assays?
GSIS activator: 118.3*; ERAP1 HTS inh: 1.4; SIRT5 block: -4.2; Casp6 inh: 11.4

What do the screens show for `CCCCCCCCN1C(=O)[C@H](CC(=O)NCC2CCCCC2)C[C@@]2(C(=O)OC)CCCCC=C12`?
GSIS activator: 17.1; ERAP1 HTS inh: -2.7; SIRT5 block: 15.5*; Casp6 inh: -2.0; FGF22 binding: 0.6

Results for N#Cc1ccc(-c2ccc3c(c2)[C@@H]2[C@@H](CCN2C(=O)C2CCCC2)[C@@H](CO)N3)cc1 ?
GSIS activator: 40.9*; ERAP1 HTS inh: 2.0; SIRT5 block: -9.5; Casp6 inh: 2.8

What do the screens show for `O=C(C1=C[C@@H](c2coc3ccccc3c2=O)C[C@@H](OCc2ccc(CO)cc2)O1)N1CCN(Cc2ccccc2)CC1`?
ERAP1 HTS inh: 4.9; SIRT5 block: 0.0; Casp6 inh: 2.0; FGF22 binding: 1.4*

What do the screens show for `CCS(=O)(=O)Nc1ccc2c(c1)C(=O)N(C)C[C@@H](OC)[C@@H](C)CN(CCC(F)(F)F)[C@H](C)CO2`?
GSIS activator: -7.1; SIRT5 block: -4.6; FGF22 binding: -0.1
